Test results published in paper PMC5700166.

Assays:
Assay in all cases: protein-binding microarray (PBM); PBM: ~300 nM protein, 6 mM HEPES pH 7.8, 80 mM KCl, 0.5 mM EDTA, 0.5 mM EGTA, 6% glycerol, 35 ng/ul poly-dIdC, 1% milk, 1 h, room temperature; Ap Aiptasia and Nv Nematostella (sea anemones) / Co Capsaspora / Aq Amphimedon (sponge) / Dm Drosophila / Hu human; RHD is the Rel homology domain; high values mean tight binding
Conditions in all cases: dsDNA, one strand shown
GST-Ap-NF-kB RHD = biological target: T1, GST-Ap-NF-kB RHD (Exaiptasia pallida (Aiptasia), UniProt A0A913YAJ5 2-422)
T1 sequence: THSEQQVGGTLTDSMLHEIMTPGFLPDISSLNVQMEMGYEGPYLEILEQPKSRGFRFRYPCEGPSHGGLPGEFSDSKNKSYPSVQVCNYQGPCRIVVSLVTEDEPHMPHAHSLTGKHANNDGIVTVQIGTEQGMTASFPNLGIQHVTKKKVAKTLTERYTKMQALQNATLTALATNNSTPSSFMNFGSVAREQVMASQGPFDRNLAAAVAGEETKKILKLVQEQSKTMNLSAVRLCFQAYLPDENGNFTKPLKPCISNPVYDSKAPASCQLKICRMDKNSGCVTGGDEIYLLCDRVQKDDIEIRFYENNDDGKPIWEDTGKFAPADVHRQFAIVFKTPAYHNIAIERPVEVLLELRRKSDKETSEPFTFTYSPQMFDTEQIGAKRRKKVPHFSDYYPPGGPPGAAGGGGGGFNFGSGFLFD

[1] = biological target: T2, GST-Nv-NF-kB (Cys allele) (Nematostella vectensis, UniProt E5G601 2-411)
T2 sequence: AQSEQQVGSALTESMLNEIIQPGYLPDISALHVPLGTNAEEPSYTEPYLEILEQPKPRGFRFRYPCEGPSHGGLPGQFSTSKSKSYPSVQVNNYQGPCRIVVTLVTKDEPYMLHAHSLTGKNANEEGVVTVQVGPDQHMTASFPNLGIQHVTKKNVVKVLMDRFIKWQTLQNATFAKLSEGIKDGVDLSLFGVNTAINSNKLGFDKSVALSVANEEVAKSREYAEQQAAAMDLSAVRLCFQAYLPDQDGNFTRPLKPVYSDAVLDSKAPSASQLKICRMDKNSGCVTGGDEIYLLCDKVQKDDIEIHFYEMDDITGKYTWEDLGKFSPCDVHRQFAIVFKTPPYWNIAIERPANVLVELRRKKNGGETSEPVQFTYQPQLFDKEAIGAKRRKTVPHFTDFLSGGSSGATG

GST-Co-NF-kB = biological target: T3, GST-Co-NF-kB (Capsaspora owczarzaki, UniProt F1ARL5 200-546)
T3 sequence: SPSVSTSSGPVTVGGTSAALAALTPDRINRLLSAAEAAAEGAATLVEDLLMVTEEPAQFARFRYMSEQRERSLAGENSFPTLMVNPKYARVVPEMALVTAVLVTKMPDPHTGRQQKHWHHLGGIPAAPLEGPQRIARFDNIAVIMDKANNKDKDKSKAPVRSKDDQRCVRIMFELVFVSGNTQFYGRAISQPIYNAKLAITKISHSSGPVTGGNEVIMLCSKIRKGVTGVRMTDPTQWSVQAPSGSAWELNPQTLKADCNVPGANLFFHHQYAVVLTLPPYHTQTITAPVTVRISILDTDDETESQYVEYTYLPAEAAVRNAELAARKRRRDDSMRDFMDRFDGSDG

GST-Dm-Relish = biological target: T4, GST-Dm-Relish (Drosophila melanogaster, UniProt Q94527 99-473)
T4 sequence: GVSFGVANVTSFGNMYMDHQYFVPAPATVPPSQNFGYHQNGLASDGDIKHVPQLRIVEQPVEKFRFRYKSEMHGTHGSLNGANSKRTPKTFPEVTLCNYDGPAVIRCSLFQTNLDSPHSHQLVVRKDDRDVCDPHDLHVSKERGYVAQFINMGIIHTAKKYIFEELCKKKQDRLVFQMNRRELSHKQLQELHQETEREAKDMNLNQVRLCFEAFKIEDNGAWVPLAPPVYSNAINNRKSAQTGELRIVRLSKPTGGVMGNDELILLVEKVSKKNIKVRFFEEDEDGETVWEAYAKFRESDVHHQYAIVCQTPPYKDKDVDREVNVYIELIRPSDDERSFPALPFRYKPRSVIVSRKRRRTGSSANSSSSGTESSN

GST-Aq-NF-kB = biological target: T5, GST-Aq-NF-kB (Amphimedon queenslandica, UniProt A9Y5G7 2-389)
T5 sequence: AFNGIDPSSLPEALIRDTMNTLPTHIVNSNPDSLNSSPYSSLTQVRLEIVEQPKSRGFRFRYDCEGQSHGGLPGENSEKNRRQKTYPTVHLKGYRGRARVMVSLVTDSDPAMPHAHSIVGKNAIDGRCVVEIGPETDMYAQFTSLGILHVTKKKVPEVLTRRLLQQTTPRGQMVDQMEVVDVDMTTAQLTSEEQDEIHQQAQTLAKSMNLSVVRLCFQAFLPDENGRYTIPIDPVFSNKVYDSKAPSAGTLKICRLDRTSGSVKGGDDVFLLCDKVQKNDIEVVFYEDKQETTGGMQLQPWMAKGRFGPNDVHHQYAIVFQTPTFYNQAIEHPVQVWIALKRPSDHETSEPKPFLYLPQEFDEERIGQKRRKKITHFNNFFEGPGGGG

CCGATTAACATCAGGGGTTACCCTGATGTTAATCGGGTCTTGATTCGCTTGACGCTGCTG
binding signal (GST-Ap-NF-kB RHD): 6.28 z-score | binding signal [1]: 5.58 z-score | binding signal (GST-Co-NF-kB): 4.23 z-score | binding signal (GST-Dm-Relish): 8.84 z-score | binding signal (GST-Aq-NF-kB): 7.71 z-score

CCGATTAACATCAGGGAAACCACTGATGTTAATCGGGTCTTGATTCGCTTGACGCTGCTG
binding signal (GST-Ap-NF-kB RHD): 3.4 z-score | binding signal [1]: 4.47 z-score | binding signal (GST-Co-NF-kB): 3.12 z-score | binding signal (GST-Dm-Relish): 8.4 z-score | binding signal (GST-Aq-NF-kB): 6.48 z-score

CCGATTAACATCAGATACCCCCCTGATGTTAATCGGGTCTTGATTCGCTTGACGCTGCTG
binding signal (GST-Ap-NF-kB RHD): 6.55 z-score | binding signal [1]: 4.3 z-score | binding signal (GST-Co-NF-kB): 4.8 z-score | binding signal (GST-Dm-Relish): 3.94 z-score | binding signal (GST-Aq-NF-kB): 4.46 z-score

CCGATTAACATCAAATCTTTCCCTGATGTTAATCGGGTCTTGATTCGCTTGACGCTGCTG
binding signal (GST-Ap-NF-kB RHD): 3.05 z-score | binding signal [1]: 5.25 z-score | binding signal (GST-Co-NF-kB): 5.78 z-score | binding signal (GST-Dm-Relish): 1.24 z-score | binding signal (GST-Aq-NF-kB): 4.92 z-score

CCGATTAACATCAAATGACCCCCTGATGTTAATCGGGTCTTGATTCGCTTGACGCTGCTG
binding signal (GST-Ap-NF-kB RHD): 4.25 z-score | binding signal [1]: 2.8 z-score | binding signal (GST-Co-NF-kB): 2.98 z-score | binding signal (GST-Dm-Relish): 3.27 z-score | binding signal (GST-Aq-NF-kB): 4.02 z-score

CCGATTAACATCACATGTTCCCCTGATGTTAATCGGGTCTTGATTCGCTTGACGCTGCTG
binding signal (GST-Ap-NF-kB RHD): 4.94 z-score | binding signal [1]: 5.26 z-score | binding signal (GST-Co-NF-kB): 6.79 z-score | binding signal (GST-Dm-Relish): 3.04 z-score | binding signal (GST-Aq-NF-kB): 4.62 z-score

CCGATTAACATCACAAATTCCCATGATGTTAATCGGGTCTTGATTCGCTTGACGCTGCTG
binding signal (GST-Ap-NF-kB RHD): 2.52 z-score | binding signal [1]: 4.43 z-score | binding signal (GST-Co-NF-kB): 2.69 z-score | binding signal (GST-Dm-Relish): 4.72 z-score | binding signal (GST-Aq-NF-kB): 3.15 z-score

CCGATTAACATCACGGAAACCCCTGATGTTAATCGGGTCTTGATTCGCTTGACGCTGCTG
binding signal (GST-Ap-NF-kB RHD): 5.32 z-score | binding signal [1]: 4.37 z-score | binding signal (GST-Co-NF-kB): 2.13 z-score | binding signal (GST-Dm-Relish): 7.12 z-score | binding signal (GST-Aq-NF-kB): 5.38 z-score

CCGATTAACATCACAAACGGGGCTGATGTTAATCGGGTCTTGATTCGCTTGACGCTGCTG
binding signal (GST-Ap-NF-kB RHD): 1.5 z-score | binding signal [1]: 2.75 z-score | binding signal (GST-Co-NF-kB): 1.3 z-score | binding signal (GST-Dm-Relish): 1.33 z-score | binding signal (GST-Aq-NF-kB): 3.49 z-score

CCGATTAACATCAGGGAAATAACTGATGTTAATCGGGTCTTGATTCGCTTGACGCTGCTG
binding signal (GST-Ap-NF-kB RHD): 2.57 z-score | binding signal [1]: 4.77 z-score | binding signal (GST-Co-NF-kB): 3.96 z-score | binding signal (GST-Dm-Relish): 4.51 z-score | binding signal (GST-Aq-NF-kB): 6.11 z-score

CCGATTAACATCACGCAATTCCCTGATGTTAATCGGGTCTTGATTCGCTTGACGCTGCTG
binding signal (GST-Ap-NF-kB RHD): 2.72 z-score | binding signal [1]: 4.1 z-score | binding signal (GST-Co-NF-kB): 2.33 z-score | binding signal (GST-Dm-Relish): 1.52 z-score | binding signal (GST-Aq-NF-kB): 3.43 z-score

CCGATTAACATCAGGGAACCCCATGATGTTAATCGGGTCTTGATTCGCTTGACGCTGCTG
binding signal (GST-Ap-NF-kB RHD): 3.95 z-score | binding signal [1]: 2.07 z-score | binding signal (GST-Co-NF-kB): 1.54 z-score | binding signal (GST-Dm-Relish): 10.5 z-score | binding signal (GST-Aq-NF-kB): 4.59 z-score

CCGATTAACATCAGGGAATTCACTGATGTTAATCGGGTCTTGATTCGCTTGACGCTGCTG
binding signal (GST-Ap-NF-kB RHD): 4.74 z-score | binding signal [1]: 5.33 z-score | binding signal (GST-Co-NF-kB): 3.01 z-score | binding signal (GST-Dm-Relish): 8.25 z-score | binding signal (GST-Aq-NF-kB): 6.46 z-score
